Bioassay records deposited in PubChem BioAssay by National Center for Advancing Translational Sciences (NCATS).
HPGD inh = inhibitors of human 15-hydroxyprostaglandin dehydrogenase (HPGD). purified HPGD, NADH fluorescence kinetic, PGE2 substrate. actives 4.3% (n = 150,000). P15428. Potency, µM, hits mostly inhibitors
Target sequence (P15428 whole entry, looked up): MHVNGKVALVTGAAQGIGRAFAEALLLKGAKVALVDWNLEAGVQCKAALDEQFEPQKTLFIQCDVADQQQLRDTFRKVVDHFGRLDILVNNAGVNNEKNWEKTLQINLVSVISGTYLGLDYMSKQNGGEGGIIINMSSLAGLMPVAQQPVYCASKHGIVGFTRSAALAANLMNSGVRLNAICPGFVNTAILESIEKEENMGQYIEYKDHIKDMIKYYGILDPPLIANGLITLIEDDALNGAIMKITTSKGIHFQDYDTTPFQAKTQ
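20 nM HPGD preincubated 15 min at room temperature with compound in 50 mM Tris-HCl pH 8, 0.01% Tween 20. Started with 1 mM NAD+ and 30 uM prostaglandin E2; NADH fluorescence (360/450 nm) read 5 times over 30-s intervals, last minus first.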
ALDH1A1 block = ALDH1A1 (human) enzyme inhibition; Purified ALDH1A1, NADH fluorescence, propionaldehyde substrate; AID 1030; Potency, µM (series often up to 75.3 µM), hits mostly inhibitors; P00352; actives 7.3% (n = 220,000)
HTT ATP protect = protects HTT-Q103 PC12 cells, measured by ATP; Potency, µM (doses to about 56.4 µM), hits mostly activators; actives 0.14% (n = 230,000); AID 1471; PC12 HTT-Q103 induced, cytoprotection, ATP luminescence, 40 h; active means well fitted curve in the direction sought with a large enough effect; inconclusive means small, poorly fitted or top-dose-only effect, or another doubt; inactive means no such curve, though single readings can be large; an effect the other way counts as inactive or inconclusive; further: nearly all actives have a fitted effect of over 45% in size
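PC12 cells with ecdysone-inducible HTT exon 1 Q103-GFP, induced with 100 nM tebufenozide and co-treated with library compounds in a dose series (1536-well, 1500 cells/well). Cytoprotection read as ATP content by ATPlite luminescence.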
HttQ103 aggreg = mutant huntingtin aggregation inhibition. actives 1.1% (n = 220,000). Potency, µM (series often up to 46.1 µM), hits mostly inhibitors. PC12 HttQ103-GFP aggregates, Acumen cytometry, 40 h. AID 1688; active means well fitted curve in the direction sought with a large enough effect; inconclusive means small, poorly fitted or top-dose-only effect, or another doubt; inactive means no such curve, though single readings can be large; an effect the other way counts as inactive or inconclusive; further: nearly all actives have a fitted effect of over 60% in size
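Inducible Q103 Huntingtin exon 1–GFP PC12 line, 1500 cells/well in phenol red free DMEM with 5% equine and 5% calf serum. Tebufenozide 100 nM induced expression; compounds titrated; aggregates quantified by cytometry.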
JMJD2E inh = inhibitors of human JMJD2E histone demethylase; JMJD2E catalytic domain, FDH-coupled NADH fluorescence (FDH is formaldehyde dehydrogenase); Potency, µM (highest dose often 57.1 µM), most hits filed as inhibitors; actives 1.6% (n = 230,000); further: nearly all actives have a fitted effect of over 50% in size
Target sequence (B2RXH2 1-337 limits assumed): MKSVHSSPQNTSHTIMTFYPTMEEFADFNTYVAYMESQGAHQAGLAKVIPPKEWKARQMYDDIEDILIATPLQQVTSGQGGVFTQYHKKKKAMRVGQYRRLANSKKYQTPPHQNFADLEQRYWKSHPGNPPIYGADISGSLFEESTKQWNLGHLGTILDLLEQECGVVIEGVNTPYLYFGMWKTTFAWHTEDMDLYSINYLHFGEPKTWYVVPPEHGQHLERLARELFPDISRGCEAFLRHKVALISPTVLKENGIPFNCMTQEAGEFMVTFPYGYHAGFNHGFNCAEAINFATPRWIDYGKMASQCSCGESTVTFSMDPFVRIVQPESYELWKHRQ
LMNA splice mod = changes lamin A minigene splicing in HeLa cells; Potency, µM (series often up to 46.1 µM), actives largely listed as inhibitors; HeLa LMNA splicing GFP/RFP minigene ratio, 48 h; actives 0.01% (n = 200,000); active means well fitted inhibition curve with a large enough effect in the signal ratio, with a control signal flat, not every such curve was filed as active; inconclusive means small, poorly fitted or top-dose-only effect, or effect the other way, or a change in a side signal; the % refers to the signal ratio
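S3 HeLa cells stably expressing lamin A-EGFP splicing minigene plus DsRed2, 600 cells/well, 48 h compound exposure at 37C. Laser-scanning cytometry; analysed as GFP (500-530 nm)/RFP (575-640 nm) total intensity ratio; 0.5% DMSO vehicle.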
Of the large screens only hits and unclear results are named; the others gave an inactive call. Most compounds without a hit are left out; they make up all but 9.2% or so of the library. Unless noted, the call rests on the fitted dose curve; in most records, active means well fitted inhibition curve with a large enough effect (not every such curve was filed as active); inconclusive means small, poorly fitted or top-dose-only effect, or another doubt; inactive means no such curve, though single readings can be large or run the other way.

Oc1cc2cc(CCN3CCN(c4nsc5ccccc45)CC3)c(Cl)cc2[nH]1	none (no result: HPGD inh, ALDH1A1 block, JMJD2E inh, LMNA splice mod)
c1ccc(COc2ccc(Nc3ncnc4nc[nH]c34)cc2)cc1	HPGD inh 16µM, HttQ103 aggreg inconclusive
O=C(CSc1nnc(-c2cccnc2)n1Cc1ccco1)c1ccccc1	HPGD inh 15.8µM, ALDH1A1 block inconclusive
COC(=O)CCC(=O)OC1(C)C(=O)C2=CN(Cc3ccc(OC)cc3)C(c3ccc(OC)cc3)=CC2=C(Br)C1=O (stereo unspecified)	ALDH1A1 block 3.16µM (no result: HttQ103 aggreg)
CC(C)Oc1ccc(C(=O)NC2(C(F)(F)F)NC(=O)N(CCCc3ccccc3)C2=O)cc1 (stereo unspecified)	LMNA splice mod inconclusive
O=C(NCc1ccc(F)cc1)c1ccc(Br)o1	none (no result: HPGD inh, LMNA splice mod)
COc1ccc2c(C=O)c[nH]c2c1	ALDH1A1 block 6.3µM, JMJD2E inh inconclusive
O=C(CC1CCCC1)Nc1ccc2c(c1)CCC2	HPGD inh 14µM
CCN(CC)S(=O)(=O)c1ccc(NC(=O)c2cc(C(=O)OC)cc([N+](=O)[O-])c2)cc1	ALDH1A1 block inconclusive (no result: HPGD inh)
CCCCCC(=O)NNC1CC(=O)N(c2ccccc2)C1=O (stereo unspecified)	none (no result: HPGD inh, ALDH1A1 block, LMNA splice mod)
Cn1c(C(=O)N2CCCC(C(=O)NCc3ccc4c(c3)OCO4)C2)cc2sccc21 (stereo unspecified)	ALDH1A1 block 3.5µM
COc1cccc(NC(=O)CCN2CCN(c3ccccc3F)CC2)c1	none
CCOc1ccc(NC(=O)c2cc(C)nc3c2c(C)nn3-c2ccc(C)cc2)cc1	none (no result: HPGD inh, ALDH1A1 block, HTT ATP protect, HttQ103 aggreg, JMJD2E inh)
Cc1nnc(SC(C)C(=O)NC2CCCc3ccccc32)n1-c1ccccc1 (stereo unspecified)	HttQ103 aggreg inconclusive (no result: HPGD inh)
CCCc1[nH]nc2c1C(c1ccc(O)c(OC)c1)C(C#N)=C(N)O2 (stereo unspecified)	ALDH1A1 block inconclusive
O=C1C(c2cc(=O)c3ccccc3[nH]2)=C(O)c2ccccc21	HPGD inh 14µM, LMNA splice mod inconclusive (no result: HTT ATP protect)
CN(C)c1ncc2ncc(=O)n(CCC#N)c2n1	HPGD inh inconclusive, ALDH1A1 block inconclusive (no result: HttQ103 aggreg, JMJD2E inh, LMNA splice mod)
CCCCOC(=O)CSc1nc(N)c(C#N)c(-c2ccc(OCC)cc2)c1C#N	ALDH1A1 block 20µM, JMJD2E inh inconclusive
COc1ccc(C(=O)NCCSCc2ccccc2C)cc1	ALDH1A1 block inconclusive
CC(C)[C@@H](OCc1ccccc1)[C@H](C)/C=N\O[C@@H](C)c1cn([C@@H]2COC[C@@H]2O)nn1	none (no result: HPGD inh, HttQ103 aggreg, JMJD2E inh, LMNA splice mod)
CCCNC(=O)C1Cc2cc(S(=O)(=O)N3CCCCCC3)ccc2N1C(C)=O (stereo unspecified)	none (no result: HPGD inh, ALDH1A1 block, HTT ATP protect, HttQ103 aggreg, JMJD2E inh)
CCOc1ccccc1N1CSC2=C(C#N)C(c3c(OC)ccc4ccccc34)CC(=O)N2C1 (stereo unspecified)	HPGD inh 7.08µM, ALDH1A1 block 4.47µM, JMJD2E inh 7.94µM
CC(C)CC(=O)Nc1nc2ccc(S(C)(=O)=O)cc2s1	ALDH1A1 block inconclusive (no result: HPGD inh)
CC(NC(=O)c1ccccc1NC(=O)c1ccco1)c1ccccc1 (stereo unspecified)	JMJD2E inh inconclusive
O=c1nc2n(c3ccc(Br)cc13)CCS2	ALDH1A1 block inconclusive
CCC(CC)C(=O)Nc1nnc(SCC(=O)N2CCN(c3ccccc3OC)CC2)s1	ALDH1A1 block 13µM
COC(=O)C1=C(C(=O)c2ccccc2)C(c2ccccc2)n2nnnc2N1 (stereo unspecified)	ALDH1A1 block 28µM (no result: HPGD inh)
Cc1ccc2c(c1)N(CC(=O)NCCN1CCOCC1)C(=O)CO2	none (no result: HPGD inh, ALDH1A1 block, HttQ103 aggreg, JMJD2E inh, LMNA splice mod)
CCOC(=O)C1CCN(C(c2cccc(F)c2)c2c(O)cc(C)n(CCOC)c2=O)CC1 (stereo unspecified)	none (no result: HPGD inh, ALDH1A1 block, HTT ATP protect, HttQ103 aggreg, JMJD2E inh)
CC1CN(c2nc3ccccn3c(=O)c2/C=C(\C#N)S(=O)(=O)c2ccccc2)CC(C)O1 (stereo unspecified)	HPGD inh 18µM, ALDH1A1 block 13µM
Cc1nc(C)c(C(=O)Nc2ncc([N+](=O)[O-])s2)o1	ALDH1A1 block 22µM, LMNA splice mod inconclusive (no result: HPGD inh)
CC1=CN2C(=N)/C(=C/c3ccc([N+](=O)[O-])o3)C(=O)N=C2S1	ALDH1A1 block 3.5µM, HttQ103 aggreg inconclusive, JMJD2E inh 28µM, LMNA splice mod inconclusive
CC1(C)CC(=O)C(C=NCCN2CCNC2=O)=C(O)C1	ALDH1A1 block 20µM (no result: HTT ATP protect)
COc1ccc(N=C2SC(CC(=O)Nc3ccccc3)C(=O)N2CCc2ccccn2)cc1 (stereo unspecified)	none (no result: HTT ATP protect)
Cc1cc(C)nc(SCc2ccc(C(=O)NN=C3C4CC5CC(C4)CC3C5)cc2)n1	ALDH1A1 block 3.5µM
COc1ccc(-c2c[n+](CC(=O)OC3CC(C)CCC3C(C)C)c3n2CCC3)cc1 (stereo unspecified)	HttQ103 aggreg 10µM, LMNA splice mod inconclusive (no result: HPGD inh)
COc1ccc(C)cc1NC(=O)C(c1ccccc1)N1CCNC(=O)C1 (stereo unspecified)	ALDH1A1 block 17.8µM (no result: HPGD inh)
N#Cc1cc(O)c(-n2nnc3ccccc32)cc1C#N	none (no result: HPGD inh, HTT ATP protect, LMNA splice mod)
CCCC[C@@H]1C[C@H]1C(NC(=O)c1cccs1)c1ccccc1C(F)(F)F (stereo partly specified)	HPGD inh inconclusive (no result: HttQ103 aggreg, LMNA splice mod)
